p53ts 39C tox: qHTS Screen for Compounds that Selectively Target Cancer Cells with p53 Mutations: Cytotoxicity of p53ts Cells at the Nonpermissive Temperature; H1299-p53A138V viability at 39C, ATP luminescence, 24 h; Potency, µM (titrated, usually from 46.1 µM), actives largely listed as cytotoxic; 1.5% of 130,000 active; AID 902, 2007; also: nearly all actives have a fitted effect of over 55% in size
p53ts 32C kill: qHTS Screen for Compounds that Selectively Target Cancer Cells with p53 Mutations: Cytotoxicity of p53ts Cells at the Permissive Temperature; Potency, µM (top dose mostly 46.1 µM), most hits filed as cytotoxic; H1299-p53A138V at 32C, ATP luminescence viability, 24 h; 0.93% of 130,000 active; also: nearly all actives have a fitted effect of over 55% in size
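Viability by ATPlite luminescence after 24 h compound treatment (up to 46 uM) at the permissive 32C. Cells are H1299 carrying p53 A138V. Scale runs from DMSO basal to 100 uM tamoxifen as full kill; AC50 from Hill fits.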
Imprint erasure: qHTS Assay for Compounds that Induce Erasure of Genomic Imprints. mouse ES Peg3-LacZ reporter, beta-gal luminescence, 40 h. Potency, µM (doses to about 60.7 µM), usual class: activators. 0.02% of 110,000 active. AID 1948, 2009
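Readout: BetaGlo luminescence (5 min, room temp) for LacZ from the normally silent maternal Peg3 allele in female Peg3LacZ-Neo ES cells. Cells 300/well, 40 h, 37C, 5% CO2. Data normalized per plate to negative controls.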
Each line names hits and unclear results; the compound was inactive in the other large screens. Rows were chosen to be rich in hits. Some 1.6% of all compounds tested hit in one or more screens of this group. Calls follow the shape of the dose curve; as a rule, active = well fitted curve in the direction sought with a large enough effect; inconclusive = small, poorly fitted or top-dose-only effect, or another doubt; inactive = no such curve, though single readings can be large; an effect the other way counts as inactive or inconclusive.

O=C1C=C[C@@H](O)[C@H]2[C@@H]3C(=O)N(Cc4ccccc4)C(=O)[C@@H]3CC[C@H]12	none (no result: Imprint erasure)
COc1ccc(Cl)cc1NC(=O)CSC1=Nc2ccccc2C2=NC(CC(=O)NC3CCCCC3)C(=O)N12 (centres undefined)	none
CNC(=O)Cn1ncc2c(C)n(Cc3ccc(C)cc3)c(C)c2c1=O	none (no result: Imprint erasure)
CCc1cccc(NC(=O)CCS(=O)(=O)c2ccc3nc(C)sc3c2)c1	none
CCCOc1ccc(CC2C(=O)Nc3ccc(Br)cc32)cc1 (centres undefined)	p53ts 39C tox 20µM, p53ts 32C kill inconclusive
COc1ccc(C(=O)NCC(c2ccc(N(C)C)cc2)N2CCc3ccccc32)cc1 (centres undefined)	p53ts 39C tox 10µM
Oc1ccc(CN2CCN(Cc3ccccc3)CC2)c2cccnc12	p53ts 32C kill inconclusive
Cc1ccc(OCCSc2nc(-c3ccccc3C)nc3cc(=O)[nH]n23)cc1Cl	p53ts 39C tox 25.1µM
CCOc1ccc(C(=O)Nc2ccc3c(c2)OCO3)cc1OCC	none
Cc1ccc(C(=O)Nc2nnc(S(=O)(=O)N(C)Cc3ccco3)s2)cc1	none
CN(C)c1ccc(-c2ccncc2)cc1	none
CC(C)Cn1c(-c2ccccc2Cl)nc2ccccc21	none
CCc1nn(CC(=O)Nc2ccc(C)c(F)c2)c(=O)c2cc3cc(C)ccc3n12	p53ts 39C tox 32µM
COc1ccc(-n2nc(C(=O)N3CCN(c4cccc(C(F)(F)F)c4)CC3)c3c4ccccc4n(C)c3c2=O)cc1Cl	Imprint erasure inconclusive
CS(=O)(=O)Nc1ccc(-c2nc3ccccc3s2)cc1	p53ts 39C tox 2µM, p53ts 32C kill 3.98µM
CC(=O)c1ccc(NC(=O)/C=C/c2ccc(C)o2)cc1	p53ts 39C tox 10µM, p53ts 32C kill 7.94µM
COc1ccc(CN2C(=O)C(NC(=O)c3ccc(C)cc3)(C(F)(F)F)N=C2c2ccccc2)cc1 (centres undefined)	none
Cc1ccc(CSc2nc(=O)c3c(C)cc(C)nc3n2C2CC2)cc1	none
O=c1c(NCc2cccs2)nccn1-c1ccc(F)cc1	none
CC(C)Cn1c(/C=C/c2ccc(F)cc2)nc2ccccc21	p53ts 39C tox 10µM, p53ts 32C kill 13µM
CCCCOc1ccc(C(=O)Nc2cccc(C)n2)cc1	p53ts 39C tox 16µM, p53ts 32C kill 13µM
O=c1/c(=C/c2ccccn2)sc2nc3ccccc3n12	p53ts 39C tox inconclusive, p53ts 32C kill 10µM
Cc1c(NS(C)(=O)=O)cccc1-c1nc2ccccc2s1	p53ts 39C tox inconclusive, p53ts 32C kill inconclusive
Cc1cc2ccccc2n1CCNC(=O)c1ccccc1F	none
CCCC(=O)Nc1nc2ccc(OCC)cc2s1	none
COC(=O)c1ccc(C(NC(=O)OCc2ccccc2)/C(F)=C/[C@@H](C)C(=O)NCCO)cc1 (some centres undefined)	none
Cc1cc(C)c2c(N)c(C(=O)Nc3nccs3)sc2n1	p53ts 39C tox 1µM, p53ts 32C kill 0.794µM
COc1cc(OC)c2c(=O)c(-c3ccc4c(c3)OCO4)coc2c1	none
COc1ccc(Cl)cc1NC(=O)c1c(NCc2sccc2C)sc2c1CCCC2	none
Cc1cccc(NC(=O)c2ccc(S(=O)(=O)N(C)C)cc2)n1	none
Cc1cc(C2=NNC(=NC3CC3)SC2)c(C)n1-c1ccccc1	p53ts 39C tox 10µM (no result: p53ts 32C kill, Imprint erasure)
Cc1ccc(NC(=O)Cn2ncn3c(cc4ccccc43)c2=O)cc1F	none
C#CCn1c(/C=C/c2ccc(Cl)cc2)nc2ccccc21	p53ts 39C tox 3.2µM, p53ts 32C kill 4µM
CC(C)COc1ccc(C(=O)Nc2nnc(S(=O)(=O)N(C)Cc3ccco3)s2)cc1	p53ts 39C tox 10µM, p53ts 32C kill inconclusive
CCOC(=O)Cc1ccc(NC(=O)Nc2cccc(OCc3cc(=O)n4cc(C)ccc4n3)c2)cc1	none
O=C(Nc1ccc(C(F)(F)F)cc1)N1CCC(N2CCCCC2)CC1	none
O=C(Nc1ccc2c(c1)OCCO2)c1ccc2nccnc2c1	p53ts 39C tox 4µM, p53ts 32C kill inconclusive
CCCn1nnc(NC(=O)c2ccc(OCC)c(Cl)c2)n1	none
CNc1nnc(-c2ccc(N(C)C)cc2)s1	p53ts 39C tox 7.94µM, p53ts 32C kill 6.31µM (no result: Imprint erasure)
C[C@@]12CCC(=O)C=C1CC[C@H]1C2[C@@H](O)C[C@]2(C)[C@@H]1CC[C@@]2(O)C(=O)CO (some centres undefined)	none (no result: p53ts 39C tox, p53ts 32C kill)
N#Cc1c(NC(=O)c2nc3ncccn3n2)sc2c1CCCCC2	p53ts 39C tox 13µM, p53ts 32C kill 13µM
O=C(CCC1CCCC1)Nc1ccc(OCC(=O)N2CCOCC2)cc1	p53ts 39C tox inconclusive, p53ts 32C kill 7.94µM (no result: Imprint erasure)
COc1ccc(-c2cc3ccc(O)c(CN4CCCCC4C)c3oc2=O)cc1OC (centres undefined)	none
COC(=O)c1nc2n(n1)C(c1cc(OC)ccc1OC)C=C(c1ccc(Br)cc1)N2 (centres undefined)	none
O=C(Nc1nc2ccccc2s1)c1ccc(S(=O)(=O)N2CCCC2)cc1	none
CCc1ccc(NC(=O)CSc2nc(=O)n(Cc3ccco3)c3c2CCC3)cc1	none
COC(=O)/C=c1/sc2nc3ccccc3n2c1=O	none
COc1ccc(C(=O)N2CCC[C@@]3(CCN(Cc4cc(C(F)(F)F)cc(C(F)(F)F)c4)C3)C2)cc1	none (no result: Imprint erasure)
Nc1ncnc2c1ncn2[C@@H]1O[C@H](CO)[C@H](O)[C@H]1O	none (no result: p53ts 39C tox, p53ts 32C kill)
Cc1cc(C(=O)Nc2sc3c(c2C#N)CCCCC3)cs1	p53ts 32C kill inconclusive
CCOc1ccc(C(=O)Nc2ccc3c(c2)OCCO3)cc1Br	p53ts 39C tox 10µM, p53ts 32C kill inconclusive
CCc1cc2c(=O)c(-c3ccc4c(c3)OCCO4)coc2cc1OC(=O)c1ccco1	p53ts 39C tox 7.9µM, p53ts 32C kill 5µM
COc1ccc(C(=O)Nc2nc3n(n2)C(c2ccc(F)cc2)C=C(c2ccc(Cl)cc2)N3)cc1 (centres undefined)	none
COc1cc(SC)ccc1C(=O)Nc1ccc2c(c1)OCCO2	p53ts 39C tox 12.6µM, p53ts 32C kill 10µM
COc1cc(OC)c(NC(=O)Cn2c(=O)c(C(F)(F)F)nc3ccccc32)cc1Cl	none
CCc1nc2ccccc2n1CCCCOc1ccc(Cl)cc1	none
O=C(Cn1cnc2c(nc3n2CCCCC3)c1=O)Nc1ccc(F)cc1	none (no result: p53ts 39C tox, Imprint erasure)
CN(C)S(=O)(=O)c1ccc(NC(=O)C2COc3ccccc3O2)cc1 (centres undefined)	none
CN(C)c1ncc2nc(-c3ccc(Cl)cc3)c(=O)n(CCC#N)c2n1	none
COc1cccc(N2CCN(C3C(=O)c4ccccc4N3C(C)=O)CC2)c1 (centres undefined)	none
CCNC(=O)C1CCCN(c2nn3cc(-c4ccc(C)cc4)nc3s2)C1 (centres undefined)	none (no result: p53ts 39C tox, Imprint erasure)
COc1ccc2c(c1)c1c(C)c3cnccc3c(C)c1n2CCCN	none (no result: p53ts 39C tox, p53ts 32C kill)
CCOc1ccc2nc(NC(=O)c3ccccc3)sc2c1	p53ts 39C tox inconclusive, p53ts 32C kill 6.3µM
N#CC1=C(N)Nc2nc3ccccc3n2C1c1ccc(F)cc1 (centres undefined)	none (no result: p53ts 32C kill, Imprint erasure)
CCOC(=O)c1c(C)oc2ncnc(N3CCN(c4ccccc4F)CC3)c12	none
O=C1CC(c2ccccc2)Cc2nc(NCc3ccco3)ncc21 (centres undefined)	p53ts 39C tox 7.94µM, p53ts 32C kill 6.31µM
CC(C)Oc1ccc(C(=O)NCC(c2ccc(N(C)C)cc2)N2CCc3ccccc32)cc1 (centres undefined)	none
